Records with an inconclusive call do not appear. Active and inactive are the calls of the source. Unless noted, the call rests on the fitted dose curve; in most records, active means well fitted curve in the direction sought with a large enough effect in the repeat runs; inconclusive means weak or mixed curves; inactive means no such curve, though single readings can be large; an effect the other way counts as inactive or inconclusive.

Test [1] can be described thus: qHTS assay to identify small molecule agonists of the sonic hedgehog signaling (Shh) pathway (AID 1259368; calls by dose curve; further: series mostly up to about 92 µM; nearly all actives have a fitted effect of over 15% in size). The gist of the method: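 NIH/3T3-derived 3T3Gli1-Luc cells carrying a stably integrated Gli1 response element–firefly luciferase reporter were plated, left 4 hr at 37 C, then given compounds in DMSO for 24 hr. Luminescence was read 30 min after adding luciferase reagent.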

The nature of test [2]: qHTS assay to identify small molecule antagonists of the sonic hedgehog signaling (Shh) pathway (AID 1259369; calls by dose curve; further: nearly all actives have a fitted effect of over 45% in size; further: potency means the concentration at half of the fitted maximal effect). Summed up:
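NIH/3T3-derived 3T3Gli1-Luc cells with stably integrated Gli1-Luc reporter were preincubated 4hr at 37 C, then given compounds in DMSO plus Shh conditioned medium and incubated 24hr. Firefly luciferase luminescence read after 30min reagent at room temperature.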
(In general: Quantitative high-throughput screening tests each substance at several concentrations.)

Test [3] has as its target Estrogen receptor beta (Homo sapiens) (UniProt Q92731). The experiment in a line: qHTS assay to identify small molecule agonists of the estrogen receptor beta (ER-beta) signaling pathway (AID 1259377; active means well fitted activation curve with a large enough effect in the signal ratio in the repeat runs, not every such curve was filed as active; the % refers to the signal ratio). The gist of the method:
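qHTS in ER-beta-UAS-bla HEK293T cells: 6 hr settling, then 16 hr compound at 37C, then LiveBLAzer substrate 2 h at RT before fluorescence reading.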

For test [4] the target is unchanged. The experiment in a line: qHTS assay to identify small molecule antagonists of the estrogen receptor beta (ER-beta) signaling pathway (AID 1259378; active means well fitted inhibition curve with a large enough effect in the signal ratio in the repeat runs, not every such curve was filed as active; the % refers to the signal ratio; further: potency means the concentration at half of the fitted maximal effect). Summed up: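 ER-beta-UAS-bla HEK293T (GripTite) cells in 2% charcoal-stripped FBS medium were preincubated 6 hr at 37C, dosed with compound, then stimulated with 1 nM E2 (final) for 16 hr; beta-lactamase reporter read by B/G FRET fluorescence after 2 hr substrate loading.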

A short description of test [5]: qHTS assay to identify small molecule agonists of the estrogen receptor beta (ER-beta) signaling pathway - cell viability counter screen (AID 1259380). Further: nearly all actives have a fitted effect of over 30% in size. The gist of the method: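 ER-beta-UAS-bla HEK293T cells in medium with 2% charcoal-stripped FBS were preincubated 6 hr at 37C, dosed with compound in DMSO for 16 hr, then after the bla read, CellTiter-Glo was added for 30 min at room temperature; luminescence recorded.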

The nature of test [6]: qHTS assay to identify small molecule antagonists of the estrogen receptor beta (ER-beta) signaling pathway - cell viability counter screen (AID 1259382). Further: series mostly up to about 92 µM; nearly all actives have a fitted effect of over 55% in size. The gist of the method:
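ER-beta-UAS-bla HEK293T cells (2,000/well, 2% charcoal-stripped FBS) were pre-incubated 6 hr at 37C, then given compound plus 1nM final 17-beta-estradiol for 16 hr. Viability was read in the same wells by CellTiter-Glo luminescence after 30 min at room temperature.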

The nature of test [7]: qHTS assay to identify small molecule agonists or antagonists of the thyroid stimulating hormone receptor (TSHR) signaling pathway - wild type cell line counter screen (AID 1259384; calls by dose curve). Summed up:
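Wild-type HEK293 cells were plated 18 h at 37 C/5% CO2, pin-dosed with compound plus Ro20-1724 medium, held 30 min at room temperature, then given cAMP-d2 and anti-cAMP-cryptate; fluorescence was read after 1 h. Fifteen concentrations, triplicate.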

Test [8] addresses Thyrotropin receptor (Homo sapiens) (UniProt P16473). The experiment in a line: qHTS assay to identify small molecule antagonists of the thyroid stimulating hormone receptor (TSHR) signaling pathway (AID 1259385; calls by dose curve; further: nearly all actives have a fitted effect of over 20% in size). The gist of the method: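 TSHR-HEK293 cells were plated and held 18 h at 37C/5% CO2, then given compound plus Ro20-1724 and stimulated with TSH at 1.5 ng/mL final. After 30 min at room temperature, cAMP was detected with cAMP-d2/anti-cAMP-cryptate (1 h) by fluorescence.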

Test [9] is described as follows: qHTS assay to identify small molecule agonists of the estrogen receptor alpha (ER-alpha) signaling pathway in the presence of an antagonist - cell viability counter screen (AID 1259386).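 Further: cells exposed to compounds for 22 h at 37 °C before the viability read; nearly all actives have a fitted effect of over 30% in size.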 Further: potency means the concentration at half of the fitted maximal effect. Summed up: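 VM7Luc4E2 cells (endogenous full-length ER-alpha, 4×ERE-luciferase) were held 5 days in phenol red-free medium with 10% charcoal-stripped FBS, plated, then given 10.0nM ICI-182,780 and compounds at 15 concentrations for 22hr at 37C; viability read by CellTiter-Fluor fluorescence.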

Test [10] has as its target Progesterone receptor (Homo sapiens) (UniProt P06401). The test can be described thus: qHTS assay to identify small molecule agonists of the progesterone receptor (PR) signaling pathway (AID 1346784; calls by dose curve; further: nearly all actives have a fitted effect of over 30% in size). Summed up:
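Fluorescence from LiveBLAzer B/G FRET substrate cleavage (2 hr, RT) reported PR activation in PR-UAS-bla HEK 293T cells treated 16 hr at 37C/5% CO2 with compounds; medium contained 2% charcoal-stripped FBS.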

A short description of test [11]: qHTS assay to identify small molecule antagonists of the progesterone receptor (PR) signaling pathway - cell viability counter screen (AID 1346798). Further: series mostly up to about 92 µM; nearly all actives have a fitted effect of over 50% in size. Summed up:
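CellTiter-Glo luminescence; PR-UAS-bla HEK293T, 3,000 cells/well; compound + R5020, 16 hr, 37C/5% CO2; 30 min RT before read.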

The nature of test [12]: qHTS assay to identify small molecule agonists of the progesterone receptor (PR) signaling pathway - cell viability counter screen (AID 1346799; calls by dose curve; further: nearly all actives have a fitted effect of over 45% in size). The gist of the method:
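In parallel with the beta-lactamase readout, cytotoxicity toward PR-UAS-bla HEK293T cells was measured by CellTiter-Glo luminescence following 16 hr compound incubation in 2% charcoal-stripped FBS medium.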

The nature of test [13]: qHTS assay to identify small molecule antagonists of the TGF-beta/Smad signaling pathway - cell viability counter screen (AID 1346824). Further: nearly all actives have a fitted effect of over 50% in size. Further: potency means the concentration at half of the fitted maximal effect. Summed up:
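SBE-bla HEK 293T cells were plated overnight at 37 C, then given compounds in DMSO plus TGF-beta1 (added as 0.25 ng/mL solution) for 5 hr. After the bla read, CellTiter-Glo was added to the same wells and luminescence read after 30 min at room temperature.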

Test [14] is described as follows: qHTS assay to identify small molecule agonists of the TGF-beta/Smad signaling pathway - cell viability counter screen (AID 1346829). Further: nearly all actives have a fitted effect of over 45% in size. Further: potency means the concentration at half of the fitted maximal effect. The gist of the method:
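HEK 293T SBE-bla line, 5 hr compound exposure at 37 C, multiplexed CellTiter-Glo viability read by luminescence.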

Test [15] can be described thus: qHTS assay to identify small molecule agonists of the TGF-beta/Smad signaling pathway (AID 1346859; active means well fitted activation curve with a large enough effect in the signal ratio in the repeat runs, not every such curve was filed as active; the % refers to the signal ratio; further: series mostly up to about 77 µM). The gist of the method: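 After overnight seeding, SBE-bla HEK 293T cells are dosed with compounds in DMSO and kept 5 hr at 37 C, 5% CO2. LiveBLAzer-type FRET substrate is then applied for 2 hr at room temperature.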
The target of test [16] is Thyrotropin-releasing hormone receptor (Homo sapiens) (UniProt P34981). The test can be described thus: qHTS assay to identify small molecule antagonists of the thyrotropin-releasing hormone receptor (TRHR) signaling pathway (AID 1346877; active means well fitted inhibition curve with a large enough effect in the repeat runs, not every such curve was filed as active; further: series mostly up to about 51 µM). The gist of the method:
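TRHR-expressing HEK293 cells were seeded, cultured 18 h at 37 °C, then loaded with calcium dye for 2 h. Compounds were pre-incubated 5 min at room temperature before 1 nM TRH (final) was added, and kinetic fluorescence was recorded for 3 min.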

Test [17] can be described thus: qHTS assay to identify small molecule agonists of the androgen receptor (AR) signaling pathway in the presence of an antagonist - cell viability counter screen (AID 1259379). Further: nearly all actives have a fitted effect of over 25% in size. Further: potency means the concentration at half of the fitted maximal effect. The gist of the method: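 MDA-kb2 human breast carcinoma cells (stable MMTV-luciferase, AR/GR responsive) were seeded 3,000 cells/well, pre-incubated 5 hr at 37C without CO2, then given 3.0uM nilutamide and compounds at 15 concentrations for 16 hr. Viability was read by CellTiter-Fluor fluorescence.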

Test [18] deals with Progesterone receptor (Homo sapiens) (UniProt P06401). The test can be described thus: qHTS assay to identify small molecule antagonists of the progesterone receptor (PR) signaling pathway (AID 1346795; active means well fitted inhibition curve with a large enough effect in the signal ratio in the repeat runs, not every such curve was filed as active; the % refers to the signal ratio; further: potency means the concentration at half of the fitted maximal effect). Summed up: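 Fluorescence intensity measured 2 hr after adding beta-lactamase FRET substrate to PR-UAS-bla HEK293T cells that had been co-treated 16 hr with compound and 1 nM R5020 (final concentration) in 2% charcoal-stripped FBS.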
Chain of Progesterone receptor (Homo sapiens) (P06401 whole entry, looked up): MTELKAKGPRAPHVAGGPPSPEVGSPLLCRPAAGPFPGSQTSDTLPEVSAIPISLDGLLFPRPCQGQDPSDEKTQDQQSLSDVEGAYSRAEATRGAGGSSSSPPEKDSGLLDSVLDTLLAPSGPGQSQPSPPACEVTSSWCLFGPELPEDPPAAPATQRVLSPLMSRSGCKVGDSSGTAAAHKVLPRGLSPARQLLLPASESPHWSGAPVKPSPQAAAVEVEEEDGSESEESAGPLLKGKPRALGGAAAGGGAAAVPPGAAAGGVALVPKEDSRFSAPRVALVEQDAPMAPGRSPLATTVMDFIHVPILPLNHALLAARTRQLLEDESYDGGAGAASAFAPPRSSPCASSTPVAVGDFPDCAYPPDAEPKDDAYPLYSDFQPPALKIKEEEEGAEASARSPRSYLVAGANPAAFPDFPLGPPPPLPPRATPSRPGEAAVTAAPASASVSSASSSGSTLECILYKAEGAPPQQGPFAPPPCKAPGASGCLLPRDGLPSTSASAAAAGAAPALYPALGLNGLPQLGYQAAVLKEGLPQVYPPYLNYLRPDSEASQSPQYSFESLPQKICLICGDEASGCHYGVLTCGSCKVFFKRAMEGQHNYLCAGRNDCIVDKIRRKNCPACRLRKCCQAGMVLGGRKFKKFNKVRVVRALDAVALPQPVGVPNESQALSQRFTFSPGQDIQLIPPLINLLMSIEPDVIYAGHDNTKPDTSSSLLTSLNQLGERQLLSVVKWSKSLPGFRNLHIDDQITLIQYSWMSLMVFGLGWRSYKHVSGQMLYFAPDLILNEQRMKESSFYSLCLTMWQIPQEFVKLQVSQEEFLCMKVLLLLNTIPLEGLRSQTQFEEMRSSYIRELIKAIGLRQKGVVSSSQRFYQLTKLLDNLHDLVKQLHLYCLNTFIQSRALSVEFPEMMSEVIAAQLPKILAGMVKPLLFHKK

Test [19] addresses Androgen receptor (Homo sapiens) (UniProt P10275). The experiment in a line: qHTS assay to identify small molecule agonists of the androgen receptor (AR) signaling pathway in the presence of an antagonist (AID 1259381; calls by dose curve; further: nearly all actives have a fitted effect of over 15% in size). Summed up:
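MDA-kb2 human breast carcinoma cells carrying an MMTV-luciferase reporter (AR- and GR-responsive) were treated with compounds at 15 concentrations plus 3.0uM final nilutamide for 16hr at 37C without CO2; luminescence was read after ONE-Glo addition.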

Test [20] deals with Estrogen receptor (Homo sapiens) (UniProt P03372). The experiment in a line: qHTS assay to identify small molecule agonists of the estrogen receptor alpha (ER-alpha) signaling pathway in the presence of an antagonist (AID 1259383; calls by dose curve; further: top concentration of the series differs between compounds; nearly all actives have a fitted effect of over 15% in size). The gist of the method:
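VM7Luc4E2 cells (endogenous full-length ER-alpha, 4×ERE-luciferase) were precultured 5 days in phenol red-free medium with 10% charcoal-stripped FBS, given 10.0nM ICI-182,780 (final), then treated with compounds at 15 concentrations for 22hr at 37C; luminescence read with ONE-Glo.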

Chain of Estrogen receptor beta (Homo sapiens) (Q92731 whole entry, looked up): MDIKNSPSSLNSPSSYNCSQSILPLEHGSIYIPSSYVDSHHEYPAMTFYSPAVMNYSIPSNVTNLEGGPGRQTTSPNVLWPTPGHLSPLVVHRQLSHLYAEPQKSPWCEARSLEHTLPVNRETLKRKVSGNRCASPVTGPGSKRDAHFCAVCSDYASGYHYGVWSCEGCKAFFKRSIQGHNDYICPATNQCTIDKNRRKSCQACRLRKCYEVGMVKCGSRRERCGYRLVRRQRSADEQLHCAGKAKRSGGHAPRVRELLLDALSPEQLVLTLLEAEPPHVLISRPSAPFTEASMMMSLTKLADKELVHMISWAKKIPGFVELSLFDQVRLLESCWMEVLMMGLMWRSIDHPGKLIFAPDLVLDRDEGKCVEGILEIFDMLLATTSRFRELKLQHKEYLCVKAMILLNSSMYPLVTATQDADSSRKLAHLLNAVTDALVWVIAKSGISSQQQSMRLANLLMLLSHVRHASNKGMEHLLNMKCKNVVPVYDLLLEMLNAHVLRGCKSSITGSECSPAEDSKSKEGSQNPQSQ
Chain of Thyrotropin receptor (Homo sapiens) (P16473 whole entry, looked up): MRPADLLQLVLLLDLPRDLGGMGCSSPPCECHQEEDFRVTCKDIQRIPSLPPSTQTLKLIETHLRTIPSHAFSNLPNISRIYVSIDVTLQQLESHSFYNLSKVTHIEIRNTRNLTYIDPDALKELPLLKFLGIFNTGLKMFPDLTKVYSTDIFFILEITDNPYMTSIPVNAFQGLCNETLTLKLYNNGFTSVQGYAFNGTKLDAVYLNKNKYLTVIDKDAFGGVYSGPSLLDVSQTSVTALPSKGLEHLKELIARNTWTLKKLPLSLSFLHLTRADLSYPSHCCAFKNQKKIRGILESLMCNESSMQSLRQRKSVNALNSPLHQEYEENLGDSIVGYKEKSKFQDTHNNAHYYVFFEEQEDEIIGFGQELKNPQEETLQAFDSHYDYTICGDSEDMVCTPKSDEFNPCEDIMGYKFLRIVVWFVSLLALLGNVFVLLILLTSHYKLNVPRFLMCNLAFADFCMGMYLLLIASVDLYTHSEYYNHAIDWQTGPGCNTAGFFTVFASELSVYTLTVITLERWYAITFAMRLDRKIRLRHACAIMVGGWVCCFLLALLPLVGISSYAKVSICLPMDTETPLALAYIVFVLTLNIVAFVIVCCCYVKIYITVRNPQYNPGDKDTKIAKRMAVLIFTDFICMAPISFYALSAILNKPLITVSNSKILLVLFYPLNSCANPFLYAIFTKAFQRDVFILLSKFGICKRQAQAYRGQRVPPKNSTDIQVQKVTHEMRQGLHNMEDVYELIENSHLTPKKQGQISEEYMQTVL
Chain of Thyrotropin-releasing hormone receptor (Homo sapiens) (P34981 whole entry, looked up): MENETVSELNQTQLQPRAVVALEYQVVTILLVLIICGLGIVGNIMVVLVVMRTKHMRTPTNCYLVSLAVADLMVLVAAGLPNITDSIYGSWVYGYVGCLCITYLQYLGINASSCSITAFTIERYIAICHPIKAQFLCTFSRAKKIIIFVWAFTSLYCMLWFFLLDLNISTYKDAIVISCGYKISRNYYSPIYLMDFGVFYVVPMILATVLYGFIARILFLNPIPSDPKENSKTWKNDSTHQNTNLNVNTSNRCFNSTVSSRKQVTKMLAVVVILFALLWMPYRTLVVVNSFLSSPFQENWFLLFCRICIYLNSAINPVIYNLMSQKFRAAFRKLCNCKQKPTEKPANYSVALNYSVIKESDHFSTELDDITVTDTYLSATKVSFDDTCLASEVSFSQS
Chain of Androgen receptor (Homo sapiens) (P10275 whole entry, looked up): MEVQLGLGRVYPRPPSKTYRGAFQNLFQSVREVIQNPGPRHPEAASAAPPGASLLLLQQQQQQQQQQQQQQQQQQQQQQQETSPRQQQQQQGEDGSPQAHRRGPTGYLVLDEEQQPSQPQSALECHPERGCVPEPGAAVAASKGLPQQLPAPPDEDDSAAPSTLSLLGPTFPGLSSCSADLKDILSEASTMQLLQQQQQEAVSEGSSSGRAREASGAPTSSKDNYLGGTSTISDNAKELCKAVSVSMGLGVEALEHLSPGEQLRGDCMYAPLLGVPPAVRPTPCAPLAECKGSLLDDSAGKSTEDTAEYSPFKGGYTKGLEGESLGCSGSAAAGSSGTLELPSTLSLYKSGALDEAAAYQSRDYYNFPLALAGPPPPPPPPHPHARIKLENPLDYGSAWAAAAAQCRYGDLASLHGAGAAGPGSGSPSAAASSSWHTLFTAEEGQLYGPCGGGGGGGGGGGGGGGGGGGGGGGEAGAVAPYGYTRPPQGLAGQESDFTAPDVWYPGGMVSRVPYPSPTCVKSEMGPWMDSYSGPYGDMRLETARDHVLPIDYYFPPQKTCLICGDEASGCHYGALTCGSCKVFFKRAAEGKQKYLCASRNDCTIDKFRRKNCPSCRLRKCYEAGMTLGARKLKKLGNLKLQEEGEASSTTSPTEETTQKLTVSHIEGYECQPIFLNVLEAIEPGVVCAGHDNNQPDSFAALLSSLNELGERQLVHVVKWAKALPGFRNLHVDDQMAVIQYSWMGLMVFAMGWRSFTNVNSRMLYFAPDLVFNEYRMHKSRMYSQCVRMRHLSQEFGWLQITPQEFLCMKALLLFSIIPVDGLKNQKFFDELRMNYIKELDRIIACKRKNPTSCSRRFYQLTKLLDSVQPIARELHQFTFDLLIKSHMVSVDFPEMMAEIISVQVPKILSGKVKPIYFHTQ
Chain of Estrogen receptor (Homo sapiens) (P03372 whole entry, looked up): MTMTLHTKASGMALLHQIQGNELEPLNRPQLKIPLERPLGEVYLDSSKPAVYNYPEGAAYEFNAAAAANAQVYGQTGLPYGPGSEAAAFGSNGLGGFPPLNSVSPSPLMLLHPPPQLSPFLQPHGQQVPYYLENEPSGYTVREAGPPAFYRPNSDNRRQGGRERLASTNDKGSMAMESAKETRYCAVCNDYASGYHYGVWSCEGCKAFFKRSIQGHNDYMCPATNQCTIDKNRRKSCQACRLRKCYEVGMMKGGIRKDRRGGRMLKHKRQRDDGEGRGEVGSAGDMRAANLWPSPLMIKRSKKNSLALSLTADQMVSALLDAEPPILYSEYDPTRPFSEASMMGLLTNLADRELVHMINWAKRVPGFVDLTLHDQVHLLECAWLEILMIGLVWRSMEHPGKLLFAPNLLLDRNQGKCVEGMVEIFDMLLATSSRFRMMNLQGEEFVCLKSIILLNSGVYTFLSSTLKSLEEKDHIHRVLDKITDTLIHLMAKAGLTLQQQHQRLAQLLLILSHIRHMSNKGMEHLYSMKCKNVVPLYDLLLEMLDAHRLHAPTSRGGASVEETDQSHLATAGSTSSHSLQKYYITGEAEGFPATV

On to `CCOC(=O)CBr`, for which the Potency entry in test [1], in test [2], in test [3], in test [4], in test [5] and in test [6] was “inactive” throughout. For the same molecule, the Potency entry in [8], in test [9], in test [10], in test [11], in test [12] and in test [13] was “inactive” each time. Moreover, the Potency result in test [14] and in test [16] was “inactive” each time. The call in [7] and in test [15] was inactive.
For `CC(=O)CCC(C)=O`, the Potency result in test [1], in [2], in [3], in test [4], in test [17] and in test [5] was “inactive” in each case. Besides, the Potency result in test [6], in [9], in test [10], in test [18], in test [11] and in test [12] was “inactive” throughout. The Potency result in test [13], in test [14] and in test [16] was “inactive” throughout. The molecule was classed as inactive in test [7] and in [15].
Consider `O=C1CN=C(c2ccccc2)c2cc(Cl)ccc2N1CC1CC1`, for which the Potency entry in [1], in [3], in [17], in test [5], in [6] and in test [9] was “inactive” throughout. Also, the Potency entry in test [10], in test [13], in test [14] and in test [16] was “inactive” in each case. The Potency was 51 µM (active) in [2], 28.7 µM (active) in test [4] and 11.4 µM (active) in test [18]. In addition, the molecule was called inactive in test [15].
In the case of `O=[Se]=O`, the Potency entry in [1], in test [2], in [3], in test [4], in [5] and in test [6] was “inactive” in each case. In addition, the Potency result in test [8], in test [10], in test [11], in [12] and in test [16] was “inactive” each time. Besides, the Potency in [17] is 9.62 µM (active); in test [9], 21.5 µM (active); in test [13], 9.7 µM (active); in test [14], 4.86 µM (active). The call in test [7] was inactive.
Take `O=[N+]([O-])C(Br)(CO)CO`: the Potency result in test [1], in test [3], in [4], in [17], in [19] and in test [6] was “inactive” each time. The Potency entry in [20], in test [8], in test [9], in test [10], in [18] and in test [12] was “inactive” each time. The Potency entry in [13], in test [14] and in [16] was “inactive” in each case. The Potency in test [2] is 34.4 µM (active). The result in test [7] and in test [15] was inactive.
`CCO[C@H]1O[C@@H]2OC3(C)CC[C@H]4[C@H](C)CC[C@@H]([C@H]1C)[C@@]24OO3`: the Potency result in [1], in test [2], in [3], in [4], in [5] and in [19] was “inactive” each time. For the same molecule, the Potency result in [6], in [20], in [9], in [10], in [11] and in test [12] was “inactive” each time. Besides, the Potency entry in [13], in test [14] and in test [16] was “inactive” each time. Moreover, in test [15], the result was inactive.
For `C=CC(=O)OC(C)(C)C`, the Potency result in [1], in test [2], in [3], in test [4], in test [17] and in [5] was “inactive” in each case. The Potency result in test [6], in test [8], in test [9], in test [11], in test [12] and in test [14] was “inactive” each time. Also, in [16], the Potency result was “inactive”. For the same molecule, the outcome in test [7] and in test [15] was inactive.
Take `COc1cc(CC(C)N)cc2c1OCO2` (centres undefined): the Potency entry in [1], in [2], in test [3], in test [4], in [17] and in test [5] was “inactive” each time. Also, the Potency entry in test [6], in [8], in [10], in [18], in test [11] and in test [12] was “inactive” throughout. The Potency entry in test [13], in [14] and in test [16] was “inactive” throughout. Further, the call in test [7] and in test [15] was inactive.

The record behind these values is PubChem BioAssay (Tox21).
